Active and inactive are the calls of the source. How the source made its calls: active means hit-call score of the fitted dose curve at least 0.9, where 1 is the maximum; inactive means score below 0.9.
Columns and labels:
Conditions in all cases: mRNA level, 48 h; actives raise or lower the signal
[1] = read-out: adenosine kinase (ADK) gene, ADK (gene 132); assay: LTEA_HepaRG_ADK: Life Technologies and Expression Analysis (LTEA) Assay for adenosine kinase (ADK) gene using HepaRG (AID 2283471)
Summary of the method: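 ADK expression quantified by qRT-PCR, normalised to three housekeeping genes, after 48 h exposure of HepaRG cells to eight concentrations (top 100 uM, half-log steps, duplicate, 0.5% DMSO). Up- or down-regulation fitted relative to vehicle.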

[2] = read-out: Alpha-fetoprotein (AFP) gene, AFP (gene 174); assay: LTEA_HepaRG_AFP: Life Technologies and Expression Analysis (LTEA) Assay for Alpha-fetoprotein (AFP) gene using HepaRG (AID 2283472)
Summary of the method: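 HepaRG, single lot; 48 h post-plating -> serum-free induction medium; cpd 8-pt, 100 uM top, half-log, 0.5% DMSO, duplicate, 48 h. RNA -> qRT-PCR AFP, norm ACTB/GAPDH/POLR2A. Bidirectional fit vs DMSO.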

BCL2L11 (gene 10018) = assay: LTEA_HepaRG_BCL2L11: Life Technologies and Expression Analysis (LTEA) Assay for Bcl-2 (BCL2L11) gene using HepaRG (AID 2283473)
Summary of the method: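 Differentiated human HepaRG cells in serum-free induction medium were exposed in duplicate for 48 h to eight concentrations (top 100 uM, half-log steps, 0.5% DMSO). BCL2L11 mRNA was quantified by TaqMan qRT-PCR, normalized to ACTB/GAPDH/POLR2A, bidirectional fit versus DMSO.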

[3] = read-out: Apolipoprotein A-V (APOA5) gene, APOA5 (gene 116519); assay: LTEA_HepaRG_APOA5: Life Technologies and Expression Analysis (LTEA) Assay for Apolipoprotein A-V (APOA5) gene using HepaRG (AID 2283474)
Summary of the method: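 Differentiated human HepaRG cells were exposed in duplicate for 48 h to eight half-log concentrations from 100 uM in 0.5% DMSO. APOA5 mRNA was quantified by TaqMan qRT-PCR, normalized to ACTB, GAPDH and POLR2A, and fitted bidirectionally against DMSO.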

[4] = read-out: Apoptosis regulator Bcl-2 (Homo sapiens) (UniProt P10415); assay: LTEA_HepaRG_BCL2: Life Technologies and Expression Analysis (LTEA) Assay for Bcl-2 gene using HepaRG (AID 2283475)
Summary of the method: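 HepaRG, plated 48 h then switched to serum-free induction medium; dosed 48 h, 8 conc. (max 100 uM, half-log steps), duplicate, 0.5% DMSO. Lysis in RLT, RNA isolated, TaqMan qRT-PCR for BCL2; ACTB/GAPDH/POLR2A normalisation; bidirectional fit vs DMSO.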

[5] = read-out: Bcl-2 (BID) gene, BID (gene 637); assay: LTEA_HepaRG_BID: Life Technologies and Expression Analysis (LTEA) Assay for Bcl-2 (BID) gene using HepaRG (AID 2283476)
Summary of the method: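 Transcript levels of BID, measured by qRT-PCR and normalized to three housekeeping genes, were fitted bidirectionally against DMSO controls. Cells were HepaRG, dosed 48 h at up to 100 uM.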

Caspase-3 (Homo sapiens) = Caspase-3 (Homo sapiens) (UniProt P42574); assay: LTEA_HepaRG_CASP3: Life Technologies and Expression Analysis (LTEA) Assay for cysteine-aspartic acid protease (CASP3) using HepaRG (AID 2283477)
Summary of the method: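 Differentiated human HepaRG cells in serum-free induction medium were exposed 48 h to 8-point half-log concentrations from 100 uM (0.5% DMSO vehicle). CASP3 mRNA was measured by qRT-PCR, normalised to ACTB, GAPDH and POLR2A, with bidirectional fitting against DMSO.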

[6] = read-out: Cytochrome P450 (CYP24A1), CYP24A1 (gene 1591); assay: LTEA_HepaRG_CYP24A1: Life Technologies and Expression Analysis (LTEA) Assay for Cytochrome P450 (CYP24A1) using HepaRG (AID 2283478)
Summary of the method: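 Differentiated HepaRG cells, pre-cultured 48 h, were exposed in duplicate for 48 h in serum-free induction medium to 8 half-log concentrations (top 100 uM, 0.5% DMSO). CYP24A1 mRNA was quantified by TaqMan qRT-PCR, normalized to ACTB/GAPDH/POLR2A, fitted bidirectionally versus DMSO.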

[7] = read-out: Cytochrome P450 (CYP1A2), CYP1A2 (gene 1544); assay: LTEA_HepaRG_CYP1A2: Life Technologies and Expression Analysis (LTEA) Assay for Cytochrome P450 (CYP1A2) using HepaRG (AID 2283479)
Summary of the method: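 Differentiated human HepaRG cells in serum-free induction medium were exposed in duplicate for 48 h to 8-point half-log concentrations up to 100 uM in 0.5% DMSO. CYP1A2 mRNA measured by qRT-PCR, normalized to ACTB, GAPDH, POLR2A; bidirectional fit vs DMSO.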

[8] = read-out: cysteine-aspartic acid protease (CASP8), CASP8 (gene 841); assay: LTEA_HepaRG_CASP8: Life Technologies and Expression Analysis (LTEA) Assay for cysteine-aspartic acid protease (CASP8) using HepaRG (AID 2283480)
Summary of the method: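 HepaRG, 48 h exposure, duplicate wells; 8 conc, half-log from 100 uM, 0.5% DMSO. Serum-free induction medium. CASP8 mRNA by TaqMan qRT-PCR, norm. ACTB/GAPDH/POLR2A; gain/loss fitted vs DMSO.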

[9] = read-out: Cytochrome P450 (CYP2B6), CYP2B6 (gene 1555); assay: LTEA_HepaRG_CYP2B6: Life Technologies and Expression Analysis (LTEA) Assay for Cytochrome P450 (CYP2B6) using HepaRG (AID 2283481)
Summary of the method: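 Differentiated HepaRG cells, serum-free induction medium, exposed 48 h in duplicate to 8-point half-log concentrations from 100 uM in 0.5% DMSO. CYP2B6 mRNA by qRT-PCR, normalized to ACTB, GAPDH, POLR2A; bidirectional fit versus DMSO.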

[10] = read-out: Cytochrome P450 2C19 (Homo sapiens) (UniProt P33261); assay: LTEA_HepaRG_CYP2C19: Life Technologies and Expression Analysis (LTEA) Assay for CYP2C19 using HepaRG (AID 2283482)
Summary of the method: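 Differentiated human HepaRG cells were exposed for 48 h in serum-free induction medium to 8 concentrations (top 100 uM, half-log steps, 0.5% DMSO). CYP2C19 mRNA was measured by qRT-PCR, normalized to ACTB/GAPDH/POLR2A, and fitted bidirectionally against DMSO.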

CYP2C8 (gene 1558) = assay: LTEA_HepaRG_CYP2C8: Life Technologies and Expression Analysis (LTEA) Assay for CYP2C8 using HepaRG (AID 2283483)
Summary of the method: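 CYP2C8 mRNA induction or loss, by qRT-PCR normalized to ACTB/GAPDH/POLR2A, is read in HepaRG cells after 48 h treatment. Concentrations run from 100 uM down in half-log dilutions, with 0.5% DMSO as vehicle and baseline.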

CYP2C9 (gene 1559) = assay: LTEA_HepaRG_CYP2C9: Life Technologies and Expression Analysis (LTEA) Assay for CYP2C9 using HepaRG (AID 2283484)
Summary of the method: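 Cells plated 48 h, switched to serum-free induction medium, then treated in duplicate for 48 h at eight concentrations (max 100 uM, 0.5% DMSO). RNA then analysed by qRT-PCR for CYP2C9; curves fitted in both directions relative to DMSO.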

CYP4A11 (gene 1579) = assay: LTEA_HepaRG_CYP4A11: Life Technologies and Expression Analysis (LTEA) Assay for CYP4A11 using HepaRG (AID 2283486)
Summary of the method: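 Differentiated HepaRG cells, serum-free induction medium, exposed 48 h in duplicate to 8-point half-log series from 100 uM in 0.5% DMSO. CYP4A11 mRNA measured by qRT-PCR, normalized to ACTB, GAPDH, POLR2A; bidirectional fit versus DMSO.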

[11] = read-out: Cytochrome P450 3A4 (Homo sapiens) (UniProt P08684); assay: LTEA_HepaRG_CYP3A4: Life Technologies and Expression Analysis (LTEA) Assay for CYP3A4 using HepaRG (AID 2283487)
Summary of the method: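 Differentiated HepaRG cells, plated 48 h, then dosed 48 h in serum-free induction medium with 0.5% DMSO, 8 half-log concentrations up to 100 uM, duplicate. CYP3A4 mRNA by qRT-PCR, normalized to ACTB/GAPDH/POLR2A; bidirectional fit versus DMSO.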

[12] = read-out: DNA damage-inducible transcript 3 (DDIT3), DDIT3 (gene 1649); assay: LTEA_HepaRG_DDIT3: Life Technologies and Expression Analysis (LTEA) Assay for DNA damage-inducible transcript 3 (DDIT3) using HepaRG (AID 2283488)
Summary of the method: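 HepaRG plated 48 h, switched to serum-free induction medium, dosed 48 h (100 uM top, half-log, 8 pts, 0.5% DMSO, n=2); RNA isolated; DDIT3 by qRT-PCR; bidirectional curve fit vs DMSO.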

[13] = read-out: Pro-epidermal growth factor (Homo sapiens) (UniProt P01133); assay: LTEA_HepaRG_EGF: Life Technologies and Expression Analysis (LTEA) Assay for Epidermal growth factor (EGF) using HepaRG (AID 2283489)
Summary of the method: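 Differentiated human HepaRG cells, plated 48 h then switched to serum-free induction medium, were exposed for 48 h to test chemicals (8-point half-log series, top 100 uM, 0.5% DMSO). EGF mRNA was quantified by qRT-PCR, normalized to ACTB, GAPDH, POLR2A.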

[14] = read-out: Early growth response protein 1 (EGR1) transcription factor, EGR1 (gene 1958); assay: LTEA_HepaRG_EGR1: Life Technologies and Expression Analysis (LTEA) Assay for Early growth response protein 1 (EGR1) transcription factor using HepaRG (AID 2283490)
Summary of the method: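 Read-out is EGR1 mRNA level by qRT-PCR, normalized to three housekeeping genes and analysed for gain or loss of signal against 0.5% DMSO. Source cells: human HepaRG, treated 48 h at up to 100 uM in half-log dilutions.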

CYP2E1 (gene 1571) = assay: LTEA_HepaRG_CYP2E1: Life Technologies and Expression Analysis (LTEA) Assay for CYP2E1 using HepaRG (AID 2283485)
Summary of the method: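 Human liver line HepaRG, plated 48 h, then serum-free induction medium + chemical x 48 h; 8-pt CRC from 100 uM, half-log, 0.5% DMSO, n=2. Readout: CYP2E1 mRNA qRT-PCR vs ACTB/GAPDH/POLR2A; bidirectional fit vs DMSO.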

Measured: AC50

Sequence of Cytochrome P450 2C19 (Homo sapiens) (P33261 whole entry, looked up): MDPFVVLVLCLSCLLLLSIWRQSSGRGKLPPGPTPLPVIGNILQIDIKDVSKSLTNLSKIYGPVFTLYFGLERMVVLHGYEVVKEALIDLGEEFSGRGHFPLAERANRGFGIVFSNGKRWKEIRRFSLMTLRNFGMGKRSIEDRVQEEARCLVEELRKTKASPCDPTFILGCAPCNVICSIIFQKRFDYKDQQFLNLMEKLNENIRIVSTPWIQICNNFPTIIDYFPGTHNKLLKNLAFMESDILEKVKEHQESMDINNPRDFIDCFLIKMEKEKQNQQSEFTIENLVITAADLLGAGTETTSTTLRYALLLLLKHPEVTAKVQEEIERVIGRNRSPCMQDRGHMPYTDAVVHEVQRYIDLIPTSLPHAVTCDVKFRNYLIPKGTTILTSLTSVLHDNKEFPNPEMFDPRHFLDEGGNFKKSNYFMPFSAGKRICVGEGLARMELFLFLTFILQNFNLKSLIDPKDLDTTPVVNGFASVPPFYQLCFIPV
Sequence of Apoptosis regulator Bcl-2 (Homo sapiens) (P10415 whole entry, looked up): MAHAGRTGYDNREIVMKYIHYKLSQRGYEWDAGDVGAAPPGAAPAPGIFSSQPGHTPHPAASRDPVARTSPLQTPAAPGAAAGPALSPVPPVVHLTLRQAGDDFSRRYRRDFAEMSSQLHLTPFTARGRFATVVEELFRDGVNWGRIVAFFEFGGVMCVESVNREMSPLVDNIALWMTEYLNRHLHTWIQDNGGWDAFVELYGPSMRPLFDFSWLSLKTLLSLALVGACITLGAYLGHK
Sequence of Cytochrome P450 3A4 (Homo sapiens) (P08684 whole entry, looked up): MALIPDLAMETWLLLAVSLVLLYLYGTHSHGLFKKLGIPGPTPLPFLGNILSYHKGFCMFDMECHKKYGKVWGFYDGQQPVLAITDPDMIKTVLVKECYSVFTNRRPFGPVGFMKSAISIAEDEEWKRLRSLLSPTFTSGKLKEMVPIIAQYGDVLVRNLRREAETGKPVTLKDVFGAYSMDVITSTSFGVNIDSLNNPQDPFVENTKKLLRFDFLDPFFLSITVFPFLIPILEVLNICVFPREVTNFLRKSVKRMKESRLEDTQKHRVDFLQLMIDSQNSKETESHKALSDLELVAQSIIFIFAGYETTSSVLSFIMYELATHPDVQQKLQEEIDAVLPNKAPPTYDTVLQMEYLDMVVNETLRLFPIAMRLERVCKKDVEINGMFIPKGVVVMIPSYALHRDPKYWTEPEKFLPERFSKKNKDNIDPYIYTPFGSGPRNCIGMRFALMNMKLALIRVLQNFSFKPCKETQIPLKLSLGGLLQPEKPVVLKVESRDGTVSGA
Sequence of Caspase-3 (Homo sapiens) (P42574 whole entry, looked up): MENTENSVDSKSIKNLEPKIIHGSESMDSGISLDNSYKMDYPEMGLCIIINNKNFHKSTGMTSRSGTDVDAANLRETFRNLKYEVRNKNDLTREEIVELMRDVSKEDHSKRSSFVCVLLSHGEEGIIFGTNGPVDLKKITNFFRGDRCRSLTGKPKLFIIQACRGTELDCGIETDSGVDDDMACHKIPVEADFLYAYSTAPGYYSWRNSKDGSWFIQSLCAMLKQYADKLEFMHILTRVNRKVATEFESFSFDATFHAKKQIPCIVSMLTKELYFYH

CNC(=O)N(C)c1nnc(C(C)(C)C)s1
active: [7] 50 µM | [9] 31.6 µM
not listed: CYP2E1 (gene 1571)
inactive: all other assays above

N#Cc1c[nH]cc1-c1cccc2c1OC(F)(F)O2
inactive: [1] | [3] | [5] | Caspase-3 (Homo sapiens) | [6] | [8] | CYP2C8 (gene 1558) | [12] | [13]
active: [2] 73.3 µM | BCL2L11 (gene 10018) 20.9 µM | [7] 21.3 µM | [9] 32 µM | [10] 93.5 µM | CYP2C9 (gene 1559) 50 µM | CYP2E1 (gene 1571) 76 µM | CYP4A11 (gene 1579) 85.2 µM | [11] 9.76 µM | [14] 50 µM

CN/C(=N\[N+](=O)[O-])NCc1cnc(Cl)s1
active: [2] 50 µM | [9] 30.8 µM | CYP2E1 (gene 1571) 50 µM
inactive: all other assays above

Cc1c(COC(=O)[C@@H]2[C@H](/C=C(\Cl)C(F)(F)F)C2(C)C)cccc1-c1ccccc1
active: [2] 50 µM | [7] 76.3 µM | [10] 17.9 µM | CYP2E1 (gene 1571) 48.2 µM | [11] 11.3 µM | [12] 81.2 µM
not listed: [9]
inactive: all other assays above

CCCCC(O)(Cn1cncn1)c1ccc(Cl)cc1Cl (configuration not stated)
active: [2] 68.4 µM | [3] 65.6 µM | [4] 59.5 µM | [7] 87.4 µM | [9] 80.1 µM | [10] 83.2 µM | CYP2C8 (gene 1558) 78.5 µM | CYP2C9 (gene 1559) 73.8 µM | CYP2E1 (gene 1571) 46.4 µM | CYP4A11 (gene 1579) 59 µM | [11] 85.6 µM | [12] 77.4 µM | [14] 69.2 µM
inactive: [1] | BCL2L11 (gene 10018) | [5] | Caspase-3 (Homo sapiens) | [6] | [8] | [13]

Cn1c(-c2ccccc2)cc(-c2ccccc2)[n+]1C
inactive: BCL2L11 (gene 10018) | [6] | [14]
active: [1] 82.1 µM | [2] 39.5 µM | [3] 63.8 µM | [4] 13.3 µM | [5] 80 µM | Caspase-3 (Homo sapiens) 50 µM | [7] 13.2 µM | [8] 89.2 µM | [9] 11.3 µM | [10] 50 µM | CYP2C8 (gene 1558) 13.5 µM | CYP2C9 (gene 1559) 19.5 µM | CYP2E1 (gene 1571) 24.5 µM | CYP4A11 (gene 1579) 20.3 µM | [11] 50 µM | [12] 13.5 µM | [13] 81.3 µM
